SW480 rerep = inducers of DNA re-replication in SW480 colon cancer cells; SW480 DNA re-replication, Hoechst DNA content imaging, 48 h; Potency, µM (highest dose often 46.1 µM), inactives show at the highest dose re-replication activation, usual class: activators; 340,000 compounds, 1.8% hits; AID 624297; also: % of control where 0% means no effect; nearly all actives have a fitted effect of over 55% in size
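Compounds, transferred as 23 nL by pin tool, were incubated with cells for 48 hr; DNA content per nucleus was then quantified by Hoechst staining and fluorescence plate imaging.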
Mito fusion act = mitochondrial division inhibition or fusion activation; AID 485298; Potency, µM (titrated, usually from 46.1 µM), inactives show top-dose growth rescue (activation), actives largely listed as activators; S. cerevisiae fusion-defective mutant growth rescue, CellTiterGlo 48 h; 320,000 compounds, 0.23% hits; also: % of control where 0% means no effect; nearly all actives have a fitted effect of over 45% in size
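Growth-rescue viability read-out: after 48 h at the non-permissive 37C in glycerol/ethanol YPEG, yeast mitochondrial fusion mutants are measured by CellTiterGlo luminescence; compounds (23 nl pinned per well) restoring growth score as division inhibitors or fusion activators.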
a7 integrin act = activates integrin-mediated alleviation for muscular dystrophy; 350,000 compounds, 0.064% hits; alpha7betagal myoblasts, beta-gal FDG fluorescence, 48 h; Potency, µM (series often up to 38.3 µM), for the others: at the highest dose activation, most hits filed as activators;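 also: 100% = response of the positive control SU9516; nearly all actives have a fitted effect of over 60% in size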
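Alpha7betagal+/- myoblasts (passage 13) were plated 16-24 hr, then exposed to compounds (1:260 dilution of DMSO stock) for 48 hours at 37C. After MPER lysis, β-galactosidase reporter activity was read as FDG fluorescence (ex 480/em 540) after 30 minutes.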
MCF10A rereplic = inducers of DNA re-replication in MCF 10A breast cells; MCF 10A DNA re-replication, Hoechst nuclear intensity, 48 h; Potency, µM (series often up to 46.1 µM), for inactives: top-dose activity, positive = re-replication, usual class: activators; 350,000 compounds, 2.9% hits; AID 624296; also: % of control where 0% means no effect; nearly all actives have a fitted effect of over 50% in size
A-T KAP1 phos = potential ataxia-telangiectasia treatment; F2112 A-T fibroblasts, KAP-1 phosphorylation AlphaLISA; neocarzinostatin DNA damage 30 min before lysis; 320,000 compounds, 0.19% hits; Potency, µM (titrated, usually from 57.5 µM), for inactives: at the highest dose activation, most hits filed as activators; also: % of control where 0% means no effect; nearly all actives have a fitted effect of over 45% in size
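ATM-like activity read as KAP-1 phosphorylation via AlphaLISA donor/acceptor antibody pairs after lysis and 6 hr at 25C. Cells were ATM-null patient fibroblasts (F2112, hTERT), dosed 60 min, then exposed to the DSB inducer NCS for 30 min.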
The depositor's hits bear a star; ! = not confirmed by another sample; [ ] = another dose, or the depositor's remark. Rows were chosen to be rich in hits. Some 4.2% of all compounds tested hit in one or more screens of this group. Calls follow the shape of the dose curve; as a rule, active = well fitted activation curve with a large enough effect; inconclusive = small, poorly fitted or top-dose-only effect; inactive = no such curve, though single readings can be large or run the other way. Potency is read from the fitted curve at half-maximal effect.

Results for Cc1ccc(NC2=CC(=O)C(=O)c3ccccc32)cc1 ?
SW480 rerep: 5.8µM*; Mito fusion act: 0%; a7 integrin act: -66%; MCF10A rereplic: inconclusive; A-T KAP1 phos: 9%

What do the screens show for `CCOC(=O)C1(C)NC(c2ccc(N(C)C)cc2)C2C(=O)N(c3ccc(OC)cc3)C(=O)C21` (stereo not given)?
SW480 rerep: -2%; Mito fusion act: 1%; a7 integrin act: 8%; MCF10A rereplic: -1%; A-T KAP1 phos: -2%

Results for Cc1cccn2cc(-c3cccc(S(=O)(=O)N4CC(C)OC(C)C4)c3)nc12 (stereo not given) ?
SW480 rerep: -7%; Mito fusion act: -17%; a7 integrin act: -1%; MCF10A rereplic: -5%; A-T KAP1 phos: 5%

What do the screens show for `Nc1c(C(=O)Nc2ccc(F)cc2)sc2nc(-c3ccco3)ccc12`?
SW480 rerep: inconclusive; Mito fusion act: 6%; a7 integrin act: -14%; MCF10A rereplic: inconclusive; A-T KAP1 phos: 7%

What do the screens show for `CCOc1cc(Br)cc(C(c2c(C(=O)O)[nH]c3ccccc23)c2c(C(=O)O)[nH]c3ccccc23)c1O`?
SW480 rerep: -12%; Mito fusion act: -12%; a7 integrin act: -19%; MCF10A rereplic: -2%; A-T KAP1 phos: 4%

Results for O=C(O)c1ccc(/C=C/C(=O)c2ccc3c(c2)OCCCO3)cc1 ?
SW480 rerep: 21µM*; Mito fusion act: 2%; a7 integrin act: 0%; MCF10A rereplic: inconclusive; A-T KAP1 phos: 9%

What do the screens show for `O=C(Nc1c2c(nn1-c1ccccc1)CS(=O)(=O)C2)c1ccc(Br)o1`?
a7 integrin act: -8%

What do the screens show for `Cc1ccc(CNc2oc(COc3ccccc3Cl)nc2C#N)cc1`?
SW480 rerep: 12µM*; Mito fusion act: 7%; a7 integrin act: -27%; MCF10A rereplic: 4.1µM*; A-T KAP1 phos: -2%

What do the screens show for `CCC(CC)c1nnc(NC(=O)Cc2ccccc2[N+](=O)[O-])s1`?
SW480 rerep: -16%; Mito fusion act: 3%; a7 integrin act: -27%; MCF10A rereplic: 3%; A-T KAP1 phos: -5%

How did Cc1ccccc1C(=O)N1CCc2ccccc2C1 do in these assays?
SW480 rerep: -1%; Mito fusion act: -2%; a7 integrin act: -2%; MCF10A rereplic: 16µM*; A-T KAP1 phos: 4%

How did C=C(C)COc1ccc(-c2nc(N)ncc2-c2ccc(Br)cc2)c(O)c1 do in these assays?
SW480 rerep: inconclusive; Mito fusion act: -35%; a7 integrin act: -74%; MCF10A rereplic: 23µM*; A-T KAP1 phos: 2%

Results for Cc1ccc(-c2csc3ncnc(N4CCc5ccccc5C4)c23)cc1 ?
SW480 rerep: 7%; Mito fusion act: 9%; a7 integrin act: -2%; MCF10A rereplic: 18µM*; A-T KAP1 phos: -4%

Results for O=C(C1CCCN(S(=O)(=O)c2ccc(F)cc2)C1)N1CCCC1 (stereo not given) ?
SW480 rerep: 2%; Mito fusion act: 1%; a7 integrin act: -7%; MCF10A rereplic: -8%; A-T KAP1 phos: 3%

What do the screens show for `CC/C(=C(\c1ccccc1)c1ccc(OCCN(C)C)cc1)c1ccccc1`?
SW480 rerep: 1.3µM*!; Mito fusion act: -65%; MCF10A rereplic: inconclusive; A-T KAP1 phos: -3%

How did CCOC(=O)c1cnc2ccc(OCC)cc2c1N1CCN(c2ccccc2)CC1 do in these assays?
SW480 rerep: 3%; Mito fusion act: -3%; a7 integrin act: 26%; MCF10A rereplic: inconclusive; A-T KAP1 phos: -3%

How did CCC(C(=O)N1CCOCC1)n1c2ccccc2c2nc(=O)cc(C)n21 (stereo not given) do in these assays?
SW480 rerep: -3%; Mito fusion act: 1%; a7 integrin act: -4%; MCF10A rereplic: 8%; A-T KAP1 phos: -7%

How did CCCC[C@@H]1CNC(=S)N1CCC12CC3CC(CC(C3)C1)C2 do in these assays?
SW480 rerep: 4%; Mito fusion act: 5%; a7 integrin act: -9%; MCF10A rereplic: 16µM*; A-T KAP1 phos: 13%

How did COc1cc2cc(C)nc(Cc3cccc4ccccc34)c2cc1OC do in these assays?
SW480 rerep: 5%; Mito fusion act: inconclusive; a7 integrin act: -14%; MCF10A rereplic: 13µM*; A-T KAP1 phos: 9%

Results for Nc1ccc2nn(-c3cccc4ccccc34)nc2c1 ?
SW480 rerep: 18µM*; Mito fusion act: 2%; a7 integrin act: -33%; MCF10A rereplic: 9.2µM*; A-T KAP1 phos: 10%

How did CC(C)CN1CCN=C1Nc1ccccc1 do in these assays?
SW480 rerep: 2%; Mito fusion act: 0%; a7 integrin act: 18%; MCF10A rereplic: 15%; A-T KAP1 phos: -4%

Results for CN(C(=O)Cc1csc(-c2ccccc2)n1)c1c(N)n(Cc2ccccc2)c(=O)[nH]c1=O ?
SW480 rerep: -2%; Mito fusion act: -9%; a7 integrin act: 3%; MCF10A rereplic: 6%; A-T KAP1 phos: 1%

What do the screens show for `CCOC(=O)c1ccc(NC(=O)C2(c3ccc(Cl)cc3)CCCC2)cc1`?
SW480 rerep: -18%; Mito fusion act: -6%; a7 integrin act: -13%; MCF10A rereplic: -4%; A-T KAP1 phos: 1%

Results for CN(C)C/C=C/C(O)(c1ccccc1)c1ccccc1 ?
SW480 rerep: 4%; Mito fusion act: -5%; a7 integrin act: -11%; MCF10A rereplic: 16µM*; A-T KAP1 phos: -8%

What do the screens show for `CCOc1ccc(S(=O)(=O)N2CCN=C2c2ccccc2)cc1`?
SW480 rerep: 7.3µM*; Mito fusion act: 1%; a7 integrin act: 7%; MCF10A rereplic: 21µM*; A-T KAP1 phos: 0%

How did Cc1c([N+](=O)[O-])cc(N2C(=O)C=CC2=O)cc1[N+](=O)[O-] do in these assays?
SW480 rerep: 0%; a7 integrin act: 16%; MCF10A rereplic: 0%

How did Cc1cc(C)n(CC(=O)N/N=C/c2cccs2)n1 do in these assays?
SW480 rerep: -1%; Mito fusion act: -9%; a7 integrin act: 30%; MCF10A rereplic: 12%

What do the screens show for `O=C(O)c1cccc(N2C(=O)c3cccc4c(Cl)ccc(c34)C2=O)c1`?
SW480 rerep: inconclusive; Mito fusion act: 10%; a7 integrin act: -11%; MCF10A rereplic: 21µM*; A-T KAP1 phos: -3%

What do the screens show for `CCc1ccc2c(c1)[C@H]1OCC[C@H]1[C@@H](c1cccs1)N2`?
SW480 rerep: 5.2µM*; Mito fusion act: 8%; a7 integrin act: -19%; MCF10A rereplic: 5.8µM*; A-T KAP1 phos: -1%

Results for Nc1cc2c(cc1C(=O)c1cccc(Br)c1)OCCO2 ?
SW480 rerep: inconclusive; Mito fusion act: 23%; a7 integrin act: -21%; MCF10A rereplic: 21µM*; A-T KAP1 phos: -2%

Screens from PubChem.
